The subject of test [1] is Wnt5a (protein binding on small-molecule microarray). Kind of test: Wnt5a binders on small-molecule microarray, primary screen, biophysical, 635/667 nm fluorescence (AID 1142).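 Also: fluorescence read at 667 nm with signal to noise per printed feature.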 Conditions: 635 nm fluorescence, higher = more signal.
Test [2] in a line: cell viability in Huh7 cells, primary screen, cytotoxicity control for HCV replication inhibitor project, CellTiter-Glo luminescence, basal, 48 h (AID 1143).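 Also: Huh7 hepatoma cells carrying a hepatitis C replication reporter with no stimulus; test concentration not given here.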 The settings on record: Huh7 HCV replicon, higher = more signal, called active from +8 up or from −8 down. (Cellular ATP, detected with luciferase, serves as a proxy for viable cell number.)
Test [3] can be described thus: P. aeruginosa biofilm formation inhibitors, primary screen, PAO1 strain, BacTiter-Glo luminescence, LB-PBS (AID 1144). Conditions: 12 h, higher = more signal.
Test [4] is described as follows: CREB reporter modulators without forskolin, primary screen, cell-based, PC12, CRE-LacZ reporter, unstimulated (AID 1145). The settings on record: no forskolin, luminescence, 4.5 h, higher = more signal, called active from +8 up or from −8 down.
A short description of test [5]: CREB reporter modulators under forskolin, primary screen, cell-based, PC12, CRE-LacZ reporter, forskolin-stimulated (AID 1146).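 Also: PC12 cells with 6xCRE LacZ reporter stimulated by forskolin 10 µM; beta-galactosidase reporter signal reflecting CREB driven transcription.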 Conditions: luminescence, 4.5 h, higher = more signal, called active from +8 up or from −8 down.
In test [6] the target is Streptavidin (Streptomyces avidinii) (UniProt P22629). The test can be described thus: streptavidin binders on small-molecule microarray, primary screen, artefact control for SMM compound annotation, biophysical, 635/667 nm fluorescence (AID 1147).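 Also: signal reflects streptavidin binding to arrayed compounds as a control protein.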 The settings on record: streptavidin binding, higher = more signal.
Test [7] can be described thus: small-molecule binders of probe aInhba, primary screen, biochemical, small-molecule microarray, 635/667 nm fluorescence (AID 1148).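 Also: score merges 667nm spot fluorescence with signal-to-noise for antibody binding to printed compounds.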 The settings on record: higher = more signal.
Test [8] concerns the target Torsin-1A (Homo sapiens) (UniProt O14656). Kind of test: torsin A binders from cell lysate, primary screen, small-molecule microarray, wild-type, 635/667 nm (AID 1149). Conditions: COS7 hTOR1A-WT lysate, 635 nm fluorescence, higher = more signal.
For test [9] the target is unchanged. The test can be described thus: small-molecule binders of mutant TOR1A in lysate, primary screen, cell lysate, small-molecule microarray, COS7 lysate, 635/667 nm fluorescence (AID 1150).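 Also: score pools 667 nm emission and signal to noise measuring lysate protein binding.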 Conditions: COS7 hTOR1A mutant lysate, 635 nm fluorescence, higher = more signal.
For test [10], the system named is Sonic hedgehog protein (Shh). The test can be described thus: small-molecule binders of Shh protein, primary screen, biochemical, small-molecule microarray, 635/667 nm fluorescence (AID 1151).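 Also: Shh protein binding to compounds spotted on small-molecule microarray slides; score combines spot fluorescence intensity with signal-to-noise across triplicate slides.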 The settings on record: small-molecule microarray binding, 635 nm fluorescence; higher = more signal.
Test [11] in a line: E. coli DRC41 culture turbidity changes, primary screen, E. coli filamentation inducer project, strain DRC41, OD650, 48 h (AID 1152).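 Also: E. coli MC1000 strain DRC41 lacking acrAB efflux pump and sulA.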 Conditions: E. coli DRC41 (acrAB sulA), higher = more signal, called active from +8 up or from −8 down.
A short description of test [12]: small-molecule binders of probe aLefty1, primary screen, biochemical, small-molecule microarray, 635/667 nm fluorescence (AID 1153).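 Also: score merges spot fluorescence with signal-to-noise ratio from the scanned slide images.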 The settings on record: higher = more signal.
The nature of test [13]: PSAC antagonists in infected red cells, primary screen, cell-based, P. falciparum Indochina, OD700, 1 h (AID 1154). The settings on record: P. falciparum Indochina infected RBC osmotic lysis, higher = more signal, called active from +8 up or from −8 down.
Test [14] is described as follows: PSAC antagonists in infected red cells, primary screen, cell-based, P. falciparum Indochina, OD700, 2 h (AID 1155).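 Also: lysis reports solute entry through the parasite surface anion channel PSAC; channel blockers reduce lysis of infected cells.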 Conditions: P. falciparum Indochina infected erythrocytes, osmotic lysis OD700; higher = more signal, called active from +8 up or from −8 down.
Test [15] in a line: osmotic lysis modulators in infected erythrocytes, primary screen, PSAC antagonist project, cell-based, P. falciparum Indochina, OD700, 3 h (AID 1156). The settings on record: higher = more signal, called active from +8 up or from −8 down.
Test [16] in a line: PSAC antagonists in infected red cells, primary screen, cell-based, P. falciparum Indochina, OD700, 18 h (AID 1157). The settings on record: P. falciparum Indochina infected erythrocytes, osmotic lysis OD700, 18 h; higher = more signal, called active from +8 up or from −8 down.
The nature of test [17]: modulators of S6 phosphorylation in cells, primary screen, cell-based, A549, cytoblot, luminescence, serum-stimulated (AID 1158).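 Also: serum-stimulated A549 lung adenocarcinoma cells; signal is phosphorylated S6 detected by cytoblot immunostaining with HRP secondary.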 The settings on record: A549 phospho-S6 cytoblot, 5 h, higher = more signal.
Test [18] concerns the target NADPH oxidase 2 (Homo sapiens) (UniProt P04839). Kind of test: NOX2-dependent H2O2 signal modulators, primary screen, NOX inhibitor project, cell-based, HEK293-NOX2, PMA-stimulated, Amplex Red fluorescence (AID 1159). Also: test concentration not given here. The settings on record: 45 min, higher = more signal, called active from +8 up or from −8 down.
The target of test [19] is NADPH oxidase 4 (Homo sapiens) (UniProt Q9NPH5). Kind of test: NOX4-dependent H2O2 signal modulators, primary screen, NOX inhibitor project, cell-based, HEK293-NOX4, tetracycline-induced, Amplex Red fluorescence (AID 1160). The settings on record: 45 min, higher = more signal, called active from +8 up or from −8 down.
The target in test [20] is NADPH oxidase 5 (Homo sapiens) (UniProt Q96PH1). Kind of test: NOX5-dependent H2O2 signal modulators, primary screen, NOX inhibitor project, cell-based, HEK293-NOX5, Amplex Red fluorescence (AID 1161). Conditions: HEK293-NOX5, ionomycin, 45 min, higher = more signal.

The structures appear in SMILES notation. Calls of active or inactive are those of the source. Unless noted, no rule for the calls is given here.

Streptavidin (Streptomyces avidinii), sequence (P22629 whole entry, looked up): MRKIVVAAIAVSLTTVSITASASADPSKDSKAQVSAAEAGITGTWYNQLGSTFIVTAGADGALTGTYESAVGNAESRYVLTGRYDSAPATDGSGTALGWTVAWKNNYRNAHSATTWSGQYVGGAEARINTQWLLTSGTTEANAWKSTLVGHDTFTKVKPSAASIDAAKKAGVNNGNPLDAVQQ
Torsin-1A (Homo sapiens), sequence (O14656 whole entry, looked up): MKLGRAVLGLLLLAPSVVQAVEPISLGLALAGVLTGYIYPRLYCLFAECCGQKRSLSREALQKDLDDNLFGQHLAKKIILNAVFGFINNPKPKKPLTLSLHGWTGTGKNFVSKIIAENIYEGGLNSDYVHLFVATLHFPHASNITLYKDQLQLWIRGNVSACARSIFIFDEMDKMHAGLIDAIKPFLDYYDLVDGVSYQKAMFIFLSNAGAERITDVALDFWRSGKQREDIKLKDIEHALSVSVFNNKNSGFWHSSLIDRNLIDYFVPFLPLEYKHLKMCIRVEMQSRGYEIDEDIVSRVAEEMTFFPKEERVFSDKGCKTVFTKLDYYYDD
NADPH oxidase 4 (Homo sapiens), sequence (Q9NPH5 whole entry, looked up): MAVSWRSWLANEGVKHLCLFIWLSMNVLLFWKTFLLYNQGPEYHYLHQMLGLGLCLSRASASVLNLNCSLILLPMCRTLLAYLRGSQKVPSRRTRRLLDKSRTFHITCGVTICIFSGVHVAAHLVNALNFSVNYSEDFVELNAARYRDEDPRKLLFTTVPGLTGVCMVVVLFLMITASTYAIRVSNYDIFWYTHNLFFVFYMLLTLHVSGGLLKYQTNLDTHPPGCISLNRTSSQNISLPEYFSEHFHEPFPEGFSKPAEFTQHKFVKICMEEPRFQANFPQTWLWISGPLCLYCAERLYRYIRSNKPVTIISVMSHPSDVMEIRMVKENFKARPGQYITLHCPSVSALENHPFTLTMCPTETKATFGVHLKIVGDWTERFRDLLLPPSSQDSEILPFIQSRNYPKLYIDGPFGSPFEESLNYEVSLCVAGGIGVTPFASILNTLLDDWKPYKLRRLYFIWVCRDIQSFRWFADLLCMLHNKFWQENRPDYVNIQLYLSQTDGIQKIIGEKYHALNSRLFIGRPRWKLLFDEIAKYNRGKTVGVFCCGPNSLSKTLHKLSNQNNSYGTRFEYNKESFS
NADPH oxidase 2 (Homo sapiens), sequence (P04839 whole entry, looked up): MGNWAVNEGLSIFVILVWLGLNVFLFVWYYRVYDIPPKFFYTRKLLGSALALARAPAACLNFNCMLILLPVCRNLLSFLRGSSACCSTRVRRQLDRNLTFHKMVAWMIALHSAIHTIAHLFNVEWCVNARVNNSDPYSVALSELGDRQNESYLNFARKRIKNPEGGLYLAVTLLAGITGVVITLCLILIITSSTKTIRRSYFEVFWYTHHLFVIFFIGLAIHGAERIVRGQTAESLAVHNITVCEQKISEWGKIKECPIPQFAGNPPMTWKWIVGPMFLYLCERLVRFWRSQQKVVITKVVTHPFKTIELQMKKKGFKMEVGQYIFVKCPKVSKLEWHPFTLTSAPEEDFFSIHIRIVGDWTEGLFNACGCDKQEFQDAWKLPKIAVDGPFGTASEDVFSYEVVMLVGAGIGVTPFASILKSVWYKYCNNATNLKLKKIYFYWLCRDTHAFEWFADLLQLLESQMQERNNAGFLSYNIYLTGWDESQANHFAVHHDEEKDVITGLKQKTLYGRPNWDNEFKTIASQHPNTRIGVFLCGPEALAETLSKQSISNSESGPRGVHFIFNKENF
NADPH oxidase 5 (Homo sapiens), sequence (Q96PH1 whole entry, looked up): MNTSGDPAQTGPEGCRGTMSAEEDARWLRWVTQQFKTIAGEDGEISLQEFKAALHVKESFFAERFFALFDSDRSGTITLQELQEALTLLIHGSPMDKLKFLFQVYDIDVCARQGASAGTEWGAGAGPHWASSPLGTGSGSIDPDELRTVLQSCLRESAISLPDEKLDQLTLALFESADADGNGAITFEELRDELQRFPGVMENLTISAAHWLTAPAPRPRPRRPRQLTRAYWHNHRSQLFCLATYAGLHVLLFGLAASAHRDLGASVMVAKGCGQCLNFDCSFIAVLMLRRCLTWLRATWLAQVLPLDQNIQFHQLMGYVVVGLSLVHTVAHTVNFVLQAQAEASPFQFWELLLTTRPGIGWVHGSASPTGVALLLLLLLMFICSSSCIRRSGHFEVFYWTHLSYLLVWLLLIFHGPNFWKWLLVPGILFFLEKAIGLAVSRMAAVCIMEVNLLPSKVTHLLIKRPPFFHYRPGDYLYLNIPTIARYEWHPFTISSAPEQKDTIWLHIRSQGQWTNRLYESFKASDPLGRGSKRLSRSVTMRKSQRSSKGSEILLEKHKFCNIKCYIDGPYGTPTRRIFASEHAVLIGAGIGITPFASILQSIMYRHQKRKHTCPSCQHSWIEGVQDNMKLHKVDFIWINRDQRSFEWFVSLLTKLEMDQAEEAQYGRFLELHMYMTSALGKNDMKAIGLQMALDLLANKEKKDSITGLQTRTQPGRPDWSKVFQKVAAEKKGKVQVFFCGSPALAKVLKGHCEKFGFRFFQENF

Regarding `O=C1C[C@]2(c3ccc([N+](=O)[O-])cc3)C(=O)N(CCN3CCOCC3)c3cc(CO)ccc3[C@H]2N1CC12CC3CC(CC(C3)C1)C2`, the composite z-score in test [1] is -0.433; in test [6], -0.0783; in test [7], -0.122; with Torsin-1A (Homo sapiens) [8], -0.967; with Torsin-1A (Homo sapiens) [9], -0.862; in [10], -0.509. In test [12], this molecule returned a composite z-score of 0.056. Also, the z-score in test [2] is -1.04 (inactive); in test [3] it was -0.954 (inactive); in test [4] it was 0.324 (inactive); in [5], 0.247 (inactive); in test [11] it was 0.319 (inactive); in test [13], 1.4 (inactive). Also, the z-score in test [14] is -0.103 (inactive); in test [15], 1.68 (inactive); in test [16], 0.45 (inactive); in test [17] it was 0.349; in test [18], 0.194 (inactive); in [19] it was -1.09 (inactive). Also, the z-score in test [20] was -2.03.

On to `C=C(/C(=C/C[C@@H](OC(=O)c1ccncc1)c1ccc(OCCO)cc1)c1cnc2ccccc2c1)C(C)C`, for which the composite z-score was 0.73 in test [1]; 0.283 in test [6]; 0.0108 in test [7]; 1.55 with Torsin-1A (Homo sapiens) [8]; 0.815 in the test with Torsin-1A (Homo sapiens) [9]; 2.11 in test [10]. The molecule further had a composite z-score in test [12] of -0.0199. The z-score in test [2] was -8.41 (active); in [3], -0.56 (inactive); in test [4], 6.47 (inactive); in test [5], -0.209 (inactive); in test [11], 1.13 (inactive); in [13], 12.8 (active). In addition, the z-score in test [14] was 4.25 (inactive); in [15] it was -1.77 (inactive); in [16] it was -0.0139 (inactive); in [17] it was 0.13; in [18] it was -2.73 (inactive); in test [19], -0.648 (inactive). The molecule also had a z-score in [20] of -3.24.

Consider `CC(=O)OC[C@H]1O[C@@H](ON=C[C@@H](C)[C@H](OCc2ccccc2)C(C)C)[C@H](OC(C)=O)[C@@H](OC(C)=O)[C@@H]1OC(C)=O`, for which the composite z-score in test [1] is 0.235; in [6], -0.173; in test [7] it was 0.157; with Torsin-1A (Homo sapiens) [8] it was 1.68; in the test with Torsin-1A (Homo sapiens) [9] it was 0.958; in test [10], -0.925. The composite z-score in test [12] worked out at 0.113. Moreover, the z-score in test [2] was 0.558 (inactive); in test [3] it was -0.379 (inactive); in test [4] it was 2.19 (inactive); in test [5], 0.1 (inactive); in test [11], 0.319 (inactive); in test [13], 0.857 (inactive). The z-score in test [14] is 0.536 (inactive); in [15], 1.04 (inactive); in test [16] it was 0.22 (inactive); in test [17], 0.761; in [18] it was -0.72 (inactive); in [19] it was 0.404 (inactive). Further, in [20], the z-score is -0.856.

As to `COC(=O)[C@@H]1CCCN1C(=O)[C@@H](C)CO`, the composite z-score in test [1] was 0.111; in [6], 0.746; in [7], -0.183; with Torsin-1A (Homo sapiens) [8], 1.26; with Torsin-1A (Homo sapiens) [9], 0.546; in test [10], 0.202. The composite z-score in test [12] is -0.147. Further, the z-score was -2.44 (inactive) in [2]; -0.985 (inactive) in [3]; -0.347 (inactive) in [4]; -0.397 (inactive) in [5]; -0.926 (inactive) in [11]; 0.34 (inactive) in test [13]. The z-score is -0.603 (inactive) in [14]; 0.864 (inactive) in test [15]; -1.69 (inactive) in test [16]; 1.4 in [17]; -0.366 (inactive) in test [18]; -0.739 (inactive) in test [19]. For the same molecule, in test [20], the z-score was -1.15.

On to `COCCOC(=O)N1C(=O)[C@@]2(c3cc(C#Cc4ccc(OC)cc4)ccc31)[C@H](c1ccc(O)cc1)N1[C@H](c3ccccc3)[C@H](c3ccccc3)OC(=O)[C@H]1[C@@H]2C(N)=O`, for which the composite z-score is 0.586 in [1]; 0.417 in test [6]; -0.0947 in [7]; 0.187 with Torsin-1A (Homo sapiens) [8]; 0.825 with Torsin-1A (Homo sapiens) [9]; 1.44 in [10]. The composite z-score in test [12] was -0.303. Besides, the z-score in test [2] was -2.75 (inactive); in test [3] it was -0.97 (inactive); in test [4], -0.752 (inactive); in test [5], -0.94 (inactive); in test [11], 0.0372 (inactive); in [13] it was 6.02 (inactive). For the same molecule, the z-score in [14] was 1.5 (inactive); in test [15], -0.407 (inactive); in test [16], 0.954 (inactive); in test [17] it was -0.0604; in [18], 0.782 (inactive); in test [19], 0.689 (inactive). Further, in test [20], the z-score came out at 0.305.

With `CCN(CC)c1ccc(N2CC=CC34O[C@@H]5/C=C\CCC(C)OC(=O)C5[C@H]3C(=O)N(CCCO)[C@@H]4C2=O)cc1` (stereo not given in full), the composite z-score in [1] was 0.0023; in test [6], -0.946; in test [7], -0.211; with Torsin-1A (Homo sapiens) [8] it was 1.23; with Torsin-1A (Homo sapiens) [9], 2.02; in test [10], -0.403. In test [12], this molecule yielded a composite z-score of -0.191. The z-score is -0.682 (inactive) in [2]; 3.06 (inactive) in [3]; 0.0564 (inactive) in test [4]; -0.102 (inactive) in [5]; -0.074 (inactive) in test [11]; 1.43 (inactive) in test [13]. The z-score is -0.223 (inactive) in [14]; -0.0086 (inactive) in test [15]; -0.18 (inactive) in [16]; -0.473 in [17]; 0.056 (inactive) in [18]; -1.51 (inactive) in [19]. The molecule further gave a z-score in [20] of 0.975.

The values above are taken from PubChem BioAssay.
